Here are results for 91 compounds from PubChem BioAssay AID1987 (The Scripps Research Institute Molecular Screening Center, 2009).

In all, about 320,000 compounds went through this assay and about 560 (0.17%) were called active. The list comes from a sample in which actives are over-represented; it also holds similar structures and randomly drawn compounds. A number with no mark means an inactive call.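 How the source made its calls: active means inhibition above the campaign's mean inhibition across all tested compounds plus 3 SD (cut at about 9.5% in these data); inactive means the rest.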

This assay deals with Serine/threonine-protein phosphatase 5 (Homo sapiens) (UniProt P53041). The assay can be described thus: inhibition of human PP5 catalytic activity – biochemical, fluorescence, primary screen (AID 1987).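 Further: 0% = DMSO only and 100% = 100 µM cantharidin control.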 Particulars: purified PP5c, OMFP substrate fluorescence; at 6.7 µM; active compounds read high.
Chain of Serine/threonine-protein phosphatase 5 (Homo sapiens) (P53041 whole entry, looked up): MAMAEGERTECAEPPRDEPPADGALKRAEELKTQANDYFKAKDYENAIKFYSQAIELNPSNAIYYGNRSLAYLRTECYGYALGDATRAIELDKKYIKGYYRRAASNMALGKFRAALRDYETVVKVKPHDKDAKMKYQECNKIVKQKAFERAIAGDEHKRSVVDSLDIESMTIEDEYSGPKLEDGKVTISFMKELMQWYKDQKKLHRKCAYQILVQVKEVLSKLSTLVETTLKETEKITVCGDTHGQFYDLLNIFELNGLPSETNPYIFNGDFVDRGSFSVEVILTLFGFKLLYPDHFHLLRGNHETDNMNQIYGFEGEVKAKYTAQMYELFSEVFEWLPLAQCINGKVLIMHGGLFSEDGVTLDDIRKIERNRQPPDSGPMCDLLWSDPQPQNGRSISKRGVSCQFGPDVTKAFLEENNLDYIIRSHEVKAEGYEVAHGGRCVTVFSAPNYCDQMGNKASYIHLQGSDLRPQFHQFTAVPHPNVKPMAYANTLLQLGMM
Take `Cc1cc(C(=O)COc2ccc(Br)cc2F)c(C)n1C1CC1`: the inhibition (in general, the relative decrease from the control value, in per cent) is -1.78%. Next, `COc1ccc(NC(=O)CCCC(=O)c2ccccc2)cc1`: 0.28%; `COc1ccc(-c2cc(=O)oc3cc(OC(C)C(=O)Nc4ccc(CN5CCOCC5)cc4)ccc23)cc1` (stereo unspecified): 4.28%; `CC(C)COC(=O)c1ccc(NC(=O)C2C3C=CC(C3)C2C(=O)O)cc1` (stereo unspecified): 1.86%. In the case of `Nc1ccc(C(=O)Nc2ccccc2N)cc1`, the inhibition was -0.77%. Consider `CN(CC(=O)NCc1ccc(Cl)cc1)S(=O)(=O)c1cccs1`, for which the inhibition was 3.27%. Next, `Cn1c(=O)c2sccc2n(Cc2ccc(Br)cc2)c1=O`: 3.16%; `O=C(Nc1ccccc1)C1CC(=O)n2c(nc3ccccc32)N1` (stereo unspecified): -0.67%; `COc1ccc(CNc2c(CO)cnc3c2cnn3C)cc1`: 0.82%. For the compound `O=C(Cc1ccccc1Cl)N1CCOCC1`, the inhibition is -1.76%. Next, `CN(C(=O)CN1C(=O)/C(=C/c2ccc(Cl)cc2)SC1=S)C1CCS(=O)(=O)C1` (stereo unspecified): 2.22%. Next, `CC(C)CCn1cnc2c1c(=O)n(CC(=O)NC(N)=O)c(=O)n2Cc1ccccc1`: 1.52%; `CC(C)Cn1cnc2c1c(=O)n(CC(=O)NN)c(=O)n2Cc1ccccc1`: 1.33%; `COc1ccc(N(CC(=O)NC2CCCC2)C(=O)CS(=O)CC(=O)Nc2ccc3c(c2)OCO3)cc1` (stereo unspecified): 0.8%.

On to `O=C(NCc1ccccc1)C1=C[C@@H](c2ccc(C(F)(F)F)cc2)C[C@@H](OCc2ccc(CO)cc2)O1`, for which the inhibition is 7.35%.

On to `Cc1c(C)c2c(OCC(=O)N[C@@H](C(=O)O)c3ccccc3)cc3c(c2oc1=O)CCC(C)(C)O3`, for which the inhibition was 2.43%. Take `COc1cc(OC)cc(-c2cc3nc(C4CCN(C(=O)OC(C)(C)C)CC4)cc(=O)n3[nH]2)c1`: the inhibition is -0.26%.

As to `O=C(CCn1nnnc1CN1CCOCC1)N1CCC(c2ccccc2Cl)C1` (stereo unspecified), the inhibition is 0.07%. Next, `CN(CC(=O)Nc1ccccc1Cl)C(=O)COc1cccc2c1OC(C)(C)C2`: 1.31%; `CC(C)c1cc(CN2CCOCC2)cc(C(C)C)c1O`: 1.58%; `Cc1cc(N2CCCC2=O)cc(C)c1S(N)(=O)=O`: 0.58%. Next, `CC(C(=O)c1ccc(-c2ccccc2)cc1)[n+]1cccc(Br)c1` (stereo unspecified): 0.21%; `N#Cc1c(-c2ccccc2)cc(-c2ccccc2)nc1SCC(=O)O`: -0.23%.

Consider `COc1cccc(NC(=S)C(C#N)=C2N(C)c3ccccc3N2C)c1`, for which the inhibition is 3.32%.

Take `COc1ccc(Cl)cc1C(=O)Nc1ccc(N(C)C(C)=O)cc1`: the inhibition was 0.43%. Next, `CC(NC(=O)c1cc2cc(Cl)ccc2oc1=N)c1ccccc1` (stereo unspecified): 2.37%. Next, `CN(c1ccccc1)S(=O)(=O)c1ccc(NC(=O)COc2ccccc2)cc1`: 10.2% (active); `COCC1CCN(C(=O)c2ccc3oc(Cc4ccccc4)nc3c2)C1` (stereo unspecified): 2.88%. Next, `COc1ccc(/C=C2\SC(=S)N(CCC(=O)Nc3cccc(C(=O)O)c3)C2=O)cc1OC`: 0.86%; `CN(C)c1ccc(C(CC(=O)O)C(=O)O)cc1` (stereo unspecified): 0.86%; `CC(=O)Nc1ccccc1OC(C)C(=O)N1CCC(C)CC1` (stereo unspecified): -1.03%. On to `O=C(O)c1ccc(S(=O)(=O)N2CCC(Cc3ccccc3)CC2)cc1`, for which the inhibition is -3.11%. Next, `CCNC(=O)c1sccc1-n1cccc1`: 0.46%; `CC(C)OC(=O)c1sc2nc3c(cc2c1N)C(=O)CCC3`: -4.25%; `C=CCN1CCN(C(=O)CCCc2ccccc2)CC1`: 2.37%.

In the case of `COc1ccc(/C=C2\SC(=S)N(CCCC(=O)NC3CCCC3)C2=O)cc1OC`, the inhibition was -4.92%. Next, `Cc1ccc(Nc2nc(N)nc(CSc3nnc(C)s3)n2)cc1`: 3.84%; `CCN(CC)C(=O)CSc1nnc(CNc2ccc(F)cc2)n1Cc1ccco1`: 3.87%; `O=C(O)c1cccc2c1C(=O)N(C1CCCCC1)C2`: 1.97%.

Consider `CC(C)(C)NC(=O)c1cccc(NC(=O)Cc2ccc(Br)cc2)c1`, for which the inhibition was 3.17%. Next, `Cn1c(CC(=O)Nc2ccc(F)cc2)nnc1SCC(=O)NC1CCCCC1`: 1.34%; `CCCN(CCC)S(=O)(=O)c1ccc(C(=O)N2CC3CCC(CC3)C2)cc1`: 2.42%; `CCCn1c(C)cc(/C=C(\C#N)C(=O)OCC(=O)Nc2cc(OC)c(OC)c(OC)c2)c1C`: 0.54%. Next, `NCCCC[C@@H]1NC(=O)[C@H](CCC(=O)O)NC(=O)c2cc([N+](=O)[O-])cc(I)c2NCC[C@@H](C(N)=O)NC1=O`: 4.27%; `CCC(C)Sc1nc(C)nc2c1c(=O)n(C)c(=O)n2C` (stereo unspecified): 2.18%. As for `CC(C)c1ccc(/C=C/C(=O)NCCCN2CCOCC2)cc1`, the inhibition is 0.61%. Next, `COc1ccc(S(=O)(=O)N2CCOCC2)cc1NC(=O)CC1CC2CCC1C2` (stereo unspecified): -2.65%; `CC1(C)CC(=O)C=C(NCCCN2CCCC2=O)C1`: -3.07%; `C[C@H]1[C@H]2c3nc4ccccc4n3C[C@H]1ON2C1CCCCC1`: -1.65%. Next, `CC(C)CN(C(=O)Cn1c(=O)cnc2ccccc21)C1CCS(=O)(=O)C1` (stereo unspecified): -1.01%.

As to `CCOC(=O)N1CCN(Cc2oc(CO)cc(=O)c2O)CC1`, the inhibition is 3.28%. Next, `Cn1c(Cc2cccc3ccccc23)nnc1SCC(=O)N1CCN(c2cccc(Cl)c2)CC1`: 3.02%; `O=S1(=O)N=C(N(CCO)/N=C/c2ccccc2F)c2ccccc21`: -2.75%; `FC(F)(F)c1ccc2nnc(-c3c(Cl)cccc3Cl)n2c1`: -1.13%. In the case of `CC(C)(C)S(=O)(=O)c1ccccc1-c1noc(-c2ccccc2)c1C(N)=O`, the inhibition is -0.76%.

As to `COCCNC(=O)c1ccc2c(c1)ncn2-c1ccc(C)c(Cl)c1`, the inhibition was -2.87%. Next, `CN(C(=O)Nc1ccc(Cl)cc1)n1cnc2ccccc2c1=O`: -2.44%; `CCCCN(C(=O)c1ccc(OC(F)(F)F)cc1)c1c(N)n(CCC)c(=O)[nH]c1=O`: 2.07%. Next, `O=C(C1=C[C@H](c2ccc(C(F)(F)F)cc2)C[C@H](OCc2ccc(CO)cc2)O1)N1CCN(Cc2ccccc2)CC1`: 9.64% (active); `CC(C)(C)n1nc2c(c1NC(=O)c1ccc(S(=O)(=O)N3CCCC3)cc1)CS(=O)C2` (stereo unspecified): -2.2%. Next, `C=C(C)CNc1cc(S(=O)(=O)N2CCOCC2)ccc1Oc1ccccc1`: 4.3%; `C=CCc1ccccc1OCC(O)CN1CCN(CCO)CC1` (stereo unspecified): 0.89%; `Nc1nc(Sc2ncccc2[N+](=O)[O-])n[nH]1`: 1.94%. Turning to `O=[N+]([O-])c1cccc2ncccc12`, the inhibition is 10.4% (active).

Turning to `COC(=O)C1(C)CC1(c1ccccc1)c1ccccc1` (stereo unspecified), the inhibition was 3.86%. Next, `CN(c1ccc(OCC(=O)O)cc1)S(=O)(=O)c1ccc2ccccc2c1`: 1%; `O=C(O)c1ccc(-n2cccc2)cc1O`: 1.23%. Next, `O=C(NCc1cccc(Cl)c1)C1=CC=CN2CCS(=O)(=O)N=C12`: 0.61%; `COc1ccccc1C(=O)NCCC(=O)N(C)Cc1cccnc1`: 0.46%; `Cc1nnc(SCc2cc(=O)[nH]c(N3CCN(Cc4ccccc4)CC3)n2)s1`: 1.51%. Next, `N#Cc1c(N2CCCCC2)nc(N)c2c(N)nc(SCC(=O)O)cc12`: 12.7% (active); `CCN1C(=O)[C@H]2[C@@H](c3ccc(SC4CCCCC4)c(OC)c3)N[C@@](Cc3ccccc3)(C(=O)OC)[C@H]2C1=O`: 2.69%. Turning to `CCN(CC)c1nc(-c2ccccc2)cc(C(F)(F)F)c1C#N`, the inhibition is 0.13%.

With `Cc1ccc(CN2CCN(Cc3cccc(C)n3)CC2CCO)cc1` (stereo unspecified), the inhibition is 0.2%. With `O=C1Oc2ccccc2C(=O)/C1=C/c1ccccc1O`, the inhibition was 4.64%. Next, `COc1ccc(NC(=O)CSc2nncc(=O)n2N)cc1OC`: 2.92%; `O=C(CSc1n[nH]c(=O)n1-c1ccccc1)Nc1ccccc1C(F)(F)F`: 1.79%. Next, `CCn1c(C)nc2c1C(=O)c1ccccc1C2=O`: -1.27%; `O=[N+]([O-])c1cc([N+](=O)[O-])c2cccnc2c1O`: 2%. Next, `COc1ccc(OC)c(C(=O)c2ccc(Cl)cc2)c1`: 1.9%; `COc1ccc(CNC(=O)C2(CC3CC(c4ccccc4)=NO3)CCN(C(=O)c3cccc(O)c3)CC2)cc1` (stereo unspecified): 0.71%. In the case of `COCCCNC(=O)C1CC(=O)N(CCc2ccc(F)cc2)C1` (stereo unspecified), the inhibition is -1.89%. Next, `CCn1ccnc1CNC(=O)CC1C(=O)NCCN1CCCc1ccccc1` (stereo unspecified): 0.82%. Next, `COCCOC1CCN(C(=O)c2ccc(OC)c(OC3CCN(C(C)C)CC3)c2)CC1`: 0.82%. `Cc1cccc(N(C)C(=O)CN2C(=O)COc3ccc(S(=O)(=O)N4CCCCCC4)cc32)c1`: the inhibition was 5.32%. Next, `CN(C)c1nc(N)nc(CSc2nnnn2-c2cccc3ccccc23)n1`: 11.6% (active). Next, `Cc1noc(C)c1C(=O)N(CC(=O)NC1CCCC1)Cc1ccccc1F`: 0.94%; `Cc1ccc(Cl)cc1NC(=O)CN1CCN(S(=O)(=O)N2CCOCC2)CC1`: 0.83%; `Cc1nnc(SCc2nc3ccccc3nc2C)s1`: 12.1% (active). `O=S1(=O)CC/C(=N\Nc2ccc(F)cc2)c2ccsc21`: the inhibition was 1.6%. Next, `CC(C)OC(=O)c1c(NC(=O)c2ccco2)sc2c1CCCC2`: 1.48%.
